TIM10 inh: growth inhibitors of isogenic TIM10 control yeast, primary screen, counter-screen for tim10-1 yeast inhibitor project, luminescence, uHTS. S. cerevisiae TIM10 strain growth, BacTiter-Glo luminescence, 24 h. inhibition, % at 10 µM. 330,000 compounds, 1.4% hits;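 active = inhibition of 40% or more at the single tested concentration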;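 note: wild-type TIM10 isogenic control strain grown at permissive 25 °C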
tim10-1 inh: growth inhibitors of tim10-1 mutant yeast, primary screen, luminescence, uHTS | S. cerevisiae tim10-1 ts strain growth, BacTiter-Glo, 24 h | inhibition, % at 20 µM | 330,000 compounds, 2.2% hits | AID 463190, 2010;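 active = inhibition of at least 40%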;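 note: mutant grown at 25 °C; 0% = DMSO wells with yeast and 100% = wells holding no yeast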
PfHsp90 set2: growth inhibition of PfHsp90-expressing yeast, primary screen, antimalarial PfHsp90 inhibitor project, S. cerevisiae, BacTiter-Glo luminescence, single point, set 2; BacTiter-Glo ATP, 48 h; yeast lacking PDR1 and PDR3 efflux regulators; inhibition, % at 9.4 µM; 310,000 compounds, 0.32% hits; AID 504621, 2011;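 active = every replicate shows inhibition above about 80%, whatever the replicate mean, limit read from the data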;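 note: 0% = DMSO neutral controls and 100% = 20 µM radicicol positive controls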
NLRP3 yeast inh: NALP3 inflammasome inhibitors in reconstituted yeast, primary screen, luminescence, uHTS | Yeast reconstituted NLRP3/ASC/caspase-1, beta-gal luminescence, 24 h | inhibition, % at 10 µM | 330,000 compounds, 0.39% hits | AID 2825, 2010;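 active = inhibition of 50% or more; inactive = inhibition below 50%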;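 note: plate controls were induced DMSO wells for no effect and uninduced yeast grown without galactose for full effect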
tim23-1 inh: growth inhibitors of tim23-1 mutant yeast, primary screen, luminescence, uHTS; 330,000 compounds, 1.3% hits; inhibition, % at 20 µM; S. cerevisiae tim23-1 growth, BacTiter-Glo luminescence, 24 h;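 active = growth inhibition of the mutant yeast at or above 50%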;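 note: temperature-sensitive mutant grown at 25 °C; plate controls were DMSO-treated mutant yeast for no effect and medium wells lacking yeast for full effect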
tim10-1 conf: growth inhibitors of tim10-1 mutant yeast, confirmation, single concentration, luminescence, S. cerevisiae | shares compounds with tim10-1 inh | S. cerevisiae tim10-1 ts strain growth, BacTiter-Glo, 24 h | inhibition, % at 20 µM | 7,400 compounds, 56% hits;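 active = inhibition of yeast growth at or above a set limit in either of two repeat tests at 20 µM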;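 note: tim10-1 mutant grown at permissive 25 °C to find synthetic lethal compounds; 0% = DMSO yeast wells and 100% = medium wells without yeast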
* hit, by the source's call; / = no result shown. Hits are enriched below; roughly 3.7% of the tested compounds scored in any of these assays.

SMILES	TIM10 inh	tim10-1 inh	PfHsp90 set2	NLRP3 yeast inh	tim23-1 inh	tim10-1 conf
CC(=O)n1cc([C@H]2C=C(C(=O)NCc3ccccc3)O[C@@H](OCCCCO)C2)c2ccccc21	16	13	0	4	16	/
CN(C)C(=O)C12CCC(C)(c3nc4ccccc4nc31)C2(C)C (stereo not given)	-4	42*	-12	9	20	10
C=CCNc1cc(=O)n(Cc2ccccc2)c(=O)[nH]1	-11	-10	8	22	5	/
Cc1ccc(NC(=S)/N=C(\N)Nc2nc(C)c3cc(C)ccc3n2)c(C)c1	32	50*	19	-5	48	37*
Cc1c(C(=O)N2CCN(Cc3ccc4c(c3)OCO4)CC2)sc2ncnc(N3CCN(c4ccccc4F)CC3)c12	24	41*	-22	19	20	0
Cn1ncc2c(Nc3cccc(Cl)c3)nc(Nc3cccc(Cl)c3)nc21	18	54*	108*	17	43	45*
CCN(CC)CCNC(=O)C1(c2ccccc2)CCCCC1	/	/	-1	/	/	/
Cc1c(OCC(=O)NCCCN2CCOCC2)ccc2c3c(c(=O)oc12)CCCC3	25	46*	-4	15	9	26
Cc1cccc(NC(=S)NNC(=O)c2csc(C(C)C)c2)c1	34	44*	12	10	10	28
O=C(Cn1ccccc1=O)Nc1ccc(Cl)c(S(=O)(=O)N2CCCCC2)c1	-4	19	/	11	-3	/
CN(C)CCCN(C(=O)c1ccc(S(=O)(=O)N2CCc3ccccc3C2)cc1)c1nc2c(F)cccc2s1	18	35	-8	6	4	/
O=C1C2ON(c3ccc(Cl)cc3)C(c3ccco3)C2C(=O)N1c1ccccc1 (stereo not given)	7	44*	-20	-1	34	35*
CCC(=O)C1CCCN(C(=O)CCc2nnc(-c3ccc(C(C)=O)s3)o2)C1 (stereo not given)	5	-4	13	6	-1	/
N#Cc1c(-c2ccccc2)cc(C2CC2)nc1N	10	42*	-35	-37	19	13
CC(C)NC(=O)Nc1ccc(Br)cc1Cl	4	24	-1	19	-6	/
COc1ccc(-c2n[nH]c(C)c2-c2ccc(Cl)cc2)c(O)c1	-1	30	-17	26	36	/
CCc1ccc(CN(C)C(=O)c2cc(COc3cccc4cnccc34)on2)cc1	17	44*	-2	-2	40	2
O=C(Oc1cc2oc(=O)c3c(c2cc1Cl)CCCC3)c1cccs1	23	43*	-4	25	31	17
O=C(CCCN1C(=O)/C(=C/c2ccccc2Cl)SC1=S)Nc1ccccn1	18	36	-6	23	33	/
COc1ccc(Nc2nccc(OC)c2C#N)cc1	11	6	-26	8	8	/
CN(C)c1cccc(C(=O)Nc2cccc(S(=O)(=O)NC3=NCCC3)c2)c1	6	-13	6	12	-2	/
Cc1ccc(NC(=O)c2cc(-c3cc(C)c(C)cc3O)n[nH]2)cc1C	-2	-7	11	2	1	/
Nc1nc(-c2ccc3c(c2)NC(=O)CO3)cs1	14	6	19	20	6	/
CCC(=NCc1ccccc1)c1c(C(F)(F)F)[nH]n(-c2nc3ccccc3s2)c1=O	18	46*	3	6	38	35*
c1ccc(-c2cc(-c3nnc4n3N=C(c3ccc5ccccc5c3)CS4)[nH]n2)cc1	10	48*	-21	8	26	8
O=C1C=CCC(/C=C/c2ccccc2)O1 (stereo not given)	35	55*	/	25	40	27
O=C(NC1CCN(CCc2c[nH]c3ccccc23)CC1)c1ccccc1	12	43*	8	9	21	20
C=C(C)COc1ccc(-c2[nH]ncc2-c2ccc(OC)c(OC)c2)c(O)c1	33	46*	-3	-2	36	34*
COc1ccccc1N1CCN(Cc2cc(=O)c(OCC#N)co2)CC1	1	-15	-25	5	-9	/

Screening data as filed in PubChem.
